The list is not random: actives were taken first. Their share in the collection is about 7.4%.
SNCA expr inh: reduces expression of the alpha-synuclein gene | HEK-293 SNCA-luciferase knock-in, luminescence, 24 h | Potency, µM (titrated, usually from 57.2 µM), for the others: top-dose activity change, negative = inhibition, hits mostly inhibitors | 0.17% of 140,000 active;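 also: plate controls were DMSO cells for no effect and cell-free wells for full effect; nearly all actives have a fitted effect of over 45% in size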
3T3 cytotox: kills NIH 3T3 cells; NIH 3T3 viability, CellTiter-Glo ATP luminescence, 48-72 h; Potency, µM (titrated, usually from 96.7 µM), for the others: top-dose activity change, negative = cytotoxicity, actives largely listed as inhibitors; 4.3% of 94,000 active; AID 1345082; also: % is scaled to controls: 0 for no effect and ±100 for the full control effect; nearly all actives have a fitted effect of over 55% in size
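Cells were seeded at 400 per well, treated with pin-transferred compound, and kept 48 or 72 hr at 37 °C before CellTiter-Glo addition and luminescence imaging of cellular ATP.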
HEK293 tox: kills HEK 293 cells. Potency, µM (series often up to 115 µM), for inactives: top-dose activity change, negative = cytotoxicity, usual class: inhibitors. HEK 293 viability, ATP luminescence (CellTiter-Glo), 48-72 h. 6.6% of 94,000 active; also: % is scaled to controls: 0 for no effect and ±100 for the full control effect; nearly all actives have a fitted effect of over 60% in size
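HEK 293 cells seeded at 250 cells/well were exposed to compound for 48 or 72 hr at 37 degree Celsius. Viability taken as ATP content by CellTiter-Glo luminescence.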
Luciferase inh: Photinus pyralis luciferase inhibition. 2.5% of 76,000 active. P08659. Potency, µM (doses to about 115 µM), most hits filed as inhibitors. purified P. pyralis luciferase, luminescence, biochemical; also: % is scaled to controls: 0 for no effect and ±100 for the full control effect; nearly all actives have a fitted effect of over 65% in size
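Purified 10nM P. pyralis luciferase with 10uM D-luciferin and 10uM ATP in 50mM Tris acetate pH 7.5, 10mM Mg acetate, 0.01% Tween-20, 0.05% BSA. qHTS titration; luminescence read by CCD imager.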
HEK293 viab: cell viability loss counter-screen. HEK-293-SNCA-luc viability, GF-AFC fluorescence, 24 h. Potency, µM (highest dose often 57.1 µM), inactives show top-dose activity change, negative = cytotoxicity, most hits filed as cytotoxic. 0.12% of 150,000 active. AID 1671193;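 also: 0% = DMSO-treated cells and -100% = medium-only wells without cells; nearly all actives have a fitted effect of over 30% in size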
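HEK-293-SNCA-luc cells (1500/well) plated 24 h, then exposed 24 h to a dilution series; GF-AFC added 30 min at 37C, fluorescence 405/540 nm; normalised to medium-only and DMSO wells, Hill fit.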
NPR1 antag: human Npr1 receptor antagonism; P16066; Potency, µM (doses to about 46.3 µM), without a hit: at the highest dose activity change, negative = inhibition, hits mostly inhibitors; HEK293 hNpr1 GloSensor cGMP, ANP-stimulated luminescence; 1.6% of 76,000 active; calls by dose curve; also: % is scaled to controls: 0 for no effect and ±100 for the full control effect; nearly all actives have a fitted effect of over 60% in size
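Compound pre-incubated 30 min at room temperature on GloSensor-loaded HEK293 cells stably carrying hNpr1 and the pGS-40F cGMP biosensor. Stimulation uses hNppA at 0.1 nM final; luminescence is taken at baseline and 20 min post-agonist.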
NPR1 antag cnf: confirmation of human Npr1 natriuretic peptide receptor antagonists; HEK293 hNpr1 cGMP GloSensor luminescence, ANP-stimulated; 76% of 1,400 active; shares compounds with NPR1 antag; AID 1347044; Potency, µM (series often up to 57.6 µM), inactives show at the top dose activity change, negative = inhibition, usual class: inhibitors; calls by dose curve; also: nearly all actives have a fitted effect of over 70% in size
NPR2 antag: selectivity test of Npr1 antagonists against human Npr2; shares compounds with NPR1 antag; HEK293 hNpr2 GloSensor cGMP luminescence, CNP-stimulated; Potency, µM (highest dose often 57.6 µM), inactives show at the top dose activity change, negative = inhibition, most hits filed as inhibitors; 67% of 1,400 active; AID 1347046; calls by dose curve; also: nearly all actives have a fitted effect of over 70% in size
FLuc inh counter: counter-screen for Npr1 antagonists: firefly luciferase inhibitors | shares compounds with NPR1 antag | purified FLuc enzyme, luminescence, Km substrate | Potency, µM (doses to about 57.6 µM), inactives show at the highest dose activity change, negative = inhibition, actives largely listed as inhibitors | 0.7% of 1,400 active | AID 1347047; also: 0% is about no effect
GloSensor cGMP: control cell line activity, Npr1 antagonist counter-screen. AID 1347051. Potency, µM (highest dose often 57.6 µM), for the others: at the top dose activity change, negative = inhibition, hits mostly inhibitors. HEK293 GloSensor cGMP, SNP-stimulated, luminescence. shares compounds with NPR1 antag. 69% of 1,400 active; calls by dose curve; also: % is scaled to controls: 0 for no effect and ±100 for the full control effect; nearly all actives have a fitted effect of over 70% in size
The depositor's hits bear a star; i = inactive; ? = inconclusive; . = no result shown; [ ] = dose if it differs, or a comment. Unless noted, calls follow the shape of the dose curve; as a rule, active = well fitted curve in the direction sought with a large enough effect; inconclusive = small, poorly fitted or top-dose-only effect, or another doubt; inactive = no such curve, though single readings can be large; an effect the other way counts as inactive or inconclusive. Potency is read from the fitted curve at half-maximal effect.

SMILES | SNCA expr inh | 3T3 cytotox | HEK293 tox | Luciferase inh | HEK293 viab | NPR1 antag | NPR1 antag cnf | NPR2 antag | FLuc inh counter | GloSensor cGMP
Cc1nc(CN(C)C(=O)c2cc(Cn3c(C)nc4ccccc43)on2)cs1 | 5% | ? | ? | i | -5% | 10µM* | 19µM* | 17µM* | 1% | 14µM*
Cc1cn2nnc(C(=O)NCc3ccc(C(C)C)cc3)c2c(=O)[nH]1 | -15% | ? | ? | i | -7% | ? | 27µM* | ? | 0% | 24µM*
O=C(c1ccc2[nH]ccc2c1)N1CCN(c2cc(-c3ccccc3)[nH]n2)CC1 | 0% | ? | ? | i | -6% | ? | ? | ? | 1% | -27%
Cc1nn2c(c1-c1ccccc1OCc1ccccc1)N(C(=O)COc1ccccc1)CCC2 | -16% | 11µM* | 40µM* | i | -5% | ? | 17µM* | 12µM* | -1% | -21%
CN(C)c1ccc(C(=O)N2CCN(c3cc(-c4ccc(Cl)cc4)[nH]n3)CC2)cc1 | -17% | ? | ? | i | -8% | 13µM* | 22µM* | 22µM* | -8% | 22µM*
CC[C@@]1(C(=O)O)C[C@H](C(=O)NCc2ccncc2)[C@H](c2ccc(OC)cc2)N1C | -15% | -30% | -15% | i | -17% | 2% | . | . | . | .
COc1ccc(Nc2ccnc(N3CCCC(C(=O)NCC(F)(F)F)C3)n2)cc1 (stereo not given) | 3% | ? | ? | . | 9% | . | . | . | . | .
CC(=O)c1ccc(NC(=O)CN2C(=O)NC3(CCC(C(C)(C)C)CC3)C2=O)cc1 (stereo not given) | -8% | ? | ? | i | -3% | -1% | . | . | . | .
COc1cccc(CN2CCOC3(CCN(Cc4ccc5[nH]ccc5c4)CC3)C2=O)c1 | -20%[87.6 µM] | ? | ? | i | -4%[87.6 µM] | -2%[70.6 µM] | . | . | . | .
Cc1cc(=O)n(CC(=O)Nc2cccc(C(F)(F)F)c2)c(N2CCC(C)CC2)n1 | ? | 22µM* | 35µM* | i | -10% | 10µM* | 12µM* | 14µM* | 4% | 11µM*
Cc1noc(C)c1[S+](=O)([O-])NC1CCCN(Cc2ccc(-c3cncnc3)cc2)C1 (stereo not given) | 14% | -21% | ? | . | -2%[12.5 µM] | . | . | . | . | .
O=C(c1cc2ccc3cccnc3c2[nH]1)N1CCN(c2ccc(Cl)cc2)CC1 | 10% | . | . | . | 15% | . | . | . | . | .
CN(Cc1cnccn1)C(=O)CC(c1ccccc1)c1ccccc1Cl (stereo not given) | -12% | -6% | ? | i | -16% | 1% | . | . | . | .
O=C(c1cccc(Cl)c1)N1CCCC(n2cc(-c3nc(-c4ccccc4)no3)nn2)C1 (stereo not given) | 27% | ? | ? | ? | -27% | 16µM* | 27µM* | 27µM* | -29% | 27µM*
O=C(Cc1c[nH]c2ncc(-c3ccccc3Oc3ccccc3)cc12)N1CCOCC1 | ? | ? | 50µM* | i | -17%[87.6 µM] | 14µM* | 13µM* | 22µM* | -2%[86.2 µM] | 13µM*
O=C(NCCCN1CCCC1=O)c1csc(N2CCN(c3ccc(F)cc3)CC2)n1 | -16% | -24% | ? | i | -10% | -17% | . | . | . | .
Cc1nn2c(c1-c1ccccc1[S+](C)(=O)[O-])N(Cc1ccc(C(=O)O)s1)CCC2 | 4µM* | 13µM* | ? | i | ? | 3.2µM* | 9.9µM* | 28µM* | 3%[86.2 µM] | 5µM*
O=C(NCc1ccncc1)[C@@H]1C[C@@H](c2ccc(F)cc2)N(CCOc2ccccc2)C1 | 6%[87.6 µM] | ? | ? | i | -5%[87.6 µM] | -15%[70.6 µM] | . | . | . | .
COc1cc(Cl)ccc1C(=O)NC1CCN(c2cc(C(F)(F)F)nc(C)n2)CC1 | ? | ? | ? | i | -16% | ? | 22µM* | 22µM* | 2% | 19µM*
O=C(N[C@@H]1C[C@H](Cn2cc(C3CC3)nn2)[C@@H](O)[C@H]1O)c1cncnc1 | 0%[87.6 µM] | -3%[138 µM] | i | i | -4%[87.6 µM] | -3%[70.6 µM] | . | . | . | .
C[C@]1(CO)[C@H]2Cc3sc(NC(=O)c4ccco4)nc3[C@@H](CC(=O)NC3CC3)[C@]2(C)CC[C@H]1O | -5% | i | i | i | 6% | 4% | . | . | . | .
CN1CCOc2c(C(=O)NCc3cccnc3)cc(-c3ccc(O)c(F)c3)cc21 | 7%[87.6 µM] | ? | ? | i | 0%[87.6 µM] | 0%[70.6 µM] | . | . | . | .
COc1ccc(CN2C[C@@H]3C(=O)N(Cc4ccc5c(c4)OCO5)C(=O)[C@@H]3C2)cc1OC | -2% | -34% | ? | i | -1% | 14µM* | 17µM* | 19µM* | -2% | 12µM*
CCOc1ccc(NC(=O)CCC2CCN(c3cc(NC4CC4)ncn3)CC2)cc1 | ? | -19% | ? | i | -6% | ? | ? | ? | -29% | ?
Cc1ccsc1C(=O)N1CCN(c2cc(-c3ccc(Cl)cc3)[nH]n2)CC1 | ? | 25µM* | ? | i | -11% | 13µM* | 24µM* | 27µM* | -11% | 22µM*
Cc1noc(C)c1-c1cc2c(c(-c3ccc(F)c(Cl)c3)c1)C(=O)N(C)C2 | 8%[87.6 µM] | ? | ? | i | ? | 8.9µM* | 16µM* | 8.9µM* | -1%[86.2 µM] | 7.9µM*
CCc1noc(-c2cn(C3CCN(C(=O)c4ccc(C(C)(C)C)cc4)C3)nn2)n1 (stereo not given) | -7% | ? | ? | i | ? | 16µM* | 24µM* | ? | -6% | 27µM*
CCOC(=O)CCNC(=O)N1c2ccccc2CC1c1nc(C2CC2)no1 (stereo not given) | 5% | 3% | 8% | i | -13% | 1% | . | . | . | .
COc1ncccc1-c1ccnc(-c2nnc(C)n2-c2ccccc2)c1 | 36%[87.6 µM] | ? | ? | i | 4%[87.6 µM] | -2%[70.6 µM] | . | . | . | .

Compound activity (PubChem)
